The results in this text go back to PubChem BioAssay (Tox21).

Each structure is given as a SMILES string. Inconclusive results are not listed. Where a call stands in place of a potency, no number is given. Active and inactive are the calls of the source. Calls follow the shape of the dose curve; as a rule, active = well fitted cell-killing curve with a large enough effect in the repeat runs; inconclusive = weak or mixed curves, or effect the other way; inactive = no such curve, though single readings can be large or run the other way.

The experiment in a line: qHTS assay to identify small molecule antagonists of the glucocorticoid receptor (GR) signaling pathway - cell viability counter screen (AID 720693). Also: nearly all actives have a fitted effect of over 55% in size. To be noted: GR-bla HeLa viability, CellTiter-Glo luminescence, 18 h, with 5 nM dexamethasone present; series mostly up to 58.5 µM. From the text: National Center for Advancing Translational Sciences [NCATS]
NIH Chemical Genomics Center [NCGC]
U.S. Environmental Protection Agency [EPA]
National Institutes of Environmental Health Sciences [NIEHS]
National Toxicology Program [NTP]
U.S. Food and Drug Administration [FDA]
The Glucocorticoid receptor (GR) is one of the members of the nuclear receptor family of ligand-dependent transcription factors. GR plays a critical role in carbohydrate, protein and lipid metabolisms and programmed cell death. CellSensor GR-bla HeLa cell line (Invitrogen) contains a beta-lactamase reporter gene under the control of the glucocorticoid response element stably integrated into HeLa cells, a cervical cancer cell line that expresses glucocorticoid receptor. The activation of the reporter gene under culture conditions can be detected by fluorescence intensity. This cell line has been used to screen the Tox21 10K compound library and to identify the compounds that inhibit the GR signaling. The cytotoxicity of the Tox21 compound library against the GR-bla HeLa cell line was tested in parallel by measuring the cell viability using CellTiter-Glo assay in the same wells.
Tox21 Assay Protocol Summary:
The GR-bla HeLa cells were dispensed at 1500 cells/5 ul/well in 1536-well black wall/clear bottom plates using a Multidrop Combi (ThermoFisher Scientific, Waltham, MA) dispenser. After the assay plates were incubated at a 37 C/5% CO2 incubator for 4 hours, 23 nL of compounds dissolved in DMSO, positive controls or DMSO only was transferred to the assay plate by a pintool station (Kalypsys, San Diego, CA), followed by addition of 1 uL of dexamethasone (5 nM, final concentration in the well). The plates were incubated at 37 C for 18 hours. After 1 uL of LiveBLAzerTM B/G FRET substrate was added using a Flying Reagent Dispenser (Aurora Discovery, San Diego, CA), the plates were incubated at room temperature (RT) for 2 hours, and fluorescence intensity was measured by an Envision plate reader (PerkinElmer, Shelton, CT). After measurement of bla assay, 3 ul CellTiter-Glo (Promega, Madison, WI) was added to measure the cytotoxicity and the plates were then incubated at RT for 30 min. The luminescence was measured using a ViewLux (Perkin Elmer) plate reader.
(In qHTS, concentration-response curves come from the screen itself.)
As for `CCC(C)(C)C1CCC(=O)CC1`, the Potency entry was “inactive”.

On to `CC(C)CCCC(C)CC=O` (stereo not given), for which the Potency result was “inactive”.

`O=C1c2ccccc2-c2ccccc21`: the Potency result was “inactive”.

With `NCCc1ccn[nH]1`, the Potency entry is “inactive”.

Consider `CCCCCCCCCCCCOC(C)=O`, for which the Potency result was “inactive”.

As for `NC(=O)NNC(N)=O`, the Potency entry was “inactive”.

For `CC(=O)OCCCc1ccccc1`, the Potency entry is “inactive”.

Regarding `NC(=O)C1(N2CCCCC2)CCN(CCCC(=O)c2ccc(F)cc2)CC1`, the Potency entry was “inactive”.

Take `CCC(=O)c1ccc(O)cc1`: the Potency entry is “inactive”.

Take `CCOC(=O)CCCCCCCCC(=O)OCC`: the Potency entry was “inactive”.

As for `CCC1COC(=O)O1` (stereo not given), the Potency result was “inactive”.

In the case of `NS(=O)(=O)c1ccc(Cl)c(S(N)(=O)=O)c1`, the Potency entry is “inactive”.

As for `C[C@H](CCC(=O)O)[C@H]1CC[C@H]2[C@@H]3[C@H](O)C[C@@H]4C[C@H](O)CC[C@]4(C)[C@H]3C[C@H](O)[C@]12C`, the Potency entry is “inactive”.

Take `O=C(Nc1cccc(C2=NCCN2)c1)Nc1cccc(C2=NCCN2)c1`: the Potency entry is “inactive”.

Turning to `CCCCOC(=O)[C@@H](C)Oc1ccc(Oc2ccc(C(F)(F)F)cn2)cc1`, the Potency result is “inactive”.

Regarding `COc1cc2c3cc1Oc1cc(ccc1O)C[C@@H]1c4c(cc(OC)c(O)c4Oc4ccc(cc4)C[C@@H]3N(C)CC2)CC[N+]1(C)C`, the Potency result is “inactive”.

For the molecule `CC(C)CCC(=O)CCC(C)C`, the Potency result is “inactive”.

Regarding `CCCCCCCC[Si](OCC)(OCC)OCC`, the Potency entry is “inactive”.

As for `CCCO`, the Potency result is “inactive”.

Regarding `CCN(CCO)c1cccc(C)c1`, the Potency result was “inactive”.

In the case of `Cc1oc(=O)oc1CN1CCN(c2cc3c(cc2F)c(=O)c(C(=O)O)c2n3C(C)S2)CC1` (stereo not given), the Potency result was “inactive”.

Regarding `Nc1ccc(S(=O)(=O)Nc2ccccn2)cc1`, the Potency result was “inactive”.

As for `COc1ccc(/C=N/NC(=O)c2ccncc2)cc1OC`, the Potency result was “inactive”.

Consider `CCCCCCCCCCCCC1CO1` (stereo not given), for which the Potency result was “inactive”.

As to `CC(CC(=O)O)CC(C)(C)C` (stereo not given), the Potency entry is “inactive”.

With `Cc1ccc(S(=O)(=O)NC(=O)NC2CCCCCCC2)cc1`, the Potency entry was “inactive”.

As to `C=CCOCC(O)CCl` (stereo not given), the Potency result is “inactive”.

As for `CCN(Cc1cccc(S(=O)(=O)O)c1)c1ccccc1`, the Potency entry is “inactive”.

Regarding `Cc1cccc(NC(=S)N(C)C)c1`, the Potency result was “inactive”.

Consider `CCCCCCCCCOCC1CO1` (stereo not given), for which the Potency result was “inactive”.

Consider `CC(=O)/C=C/c1ccco1`, for which the Potency result was “inactive”.

`O=c1[nH]c(=O)c2[nH]c(=O)[nH]c2[nH]1`: the Potency result was “inactive”.

For the molecule `O=C(O)/C=C/c1ccccc1`, the Potency entry is “inactive”.

As for `O=CO`, the viability change, negative = cytotoxic was -3.59% [at 7.04 µM] (inactive).

Regarding `CC(=O)Nc1ccc(C)cc1`, the Potency result was “inactive”.

For the molecule `Nc1c(NC/C=C\COc2cc(CN3CCCCC3)ccn2)c(=O)c1=O`, the Potency entry is “inactive”.

Consider `COC(/C=C(\C)CCC=C(C)C)OC`, for which the Potency entry was “inactive”.

As to `CC1=CC[C@H](CC=O)C1(C)C`, the Potency entry was “inactive”.

For the molecule `CC(=O)N(CC(O)CO)c1c(I)c(C(=O)NCC(O)CO)c(I)c(C(=O)NCC(O)CO)c1I` (stereo not given), the Potency entry is “inactive”.

For the molecule `C=CCOc1cc(Cl)ccc1C(=O)NCCN(CC)CC`, the Potency entry is “inactive”.
